Measurements as given in PubChem BioAssay (Tox21).
Values joined by “and” are separate entries in the source; they are usually repeats but may differ in a detail not shown here. Identical values can stand only once. A number with no mark means an inactive call. A call without a number means that no potency is given here. Active and inactive are the calls of the source. Calls follow the shape of the dose curve; as a rule, active = well fitted cell-killing curve with a large enough effect in the repeat runs; inconclusive = weak or mixed curves, or effect the other way; inactive = flat fitted curve, though single readings scatter.

Experiment: qHTS assay to identify small molecule HDAC inhibitors - cell viability counter screen (AID 1259365); also: nearly all actives have a fitted effect of over 50% in size
Details: HCT-116 viability, CellTiter-Glo ATP luminescence, 2 h; series mostly up to 92.4 µM; activity change, negative = cytotoxicity: at the top concentration
From the text: U.S. Tox21 Program National Center for Advancing Translational Sciences [NCATS] NIH Chemical Genomics Center [NCGC] U.S. Environmental Protection Agency [EPA] National Institutes of Environmental Health Sciences [NIEHS] National Toxicology Program [NTP] U.S. Food and Drug Administration [FDA] Tox21 Assay Overview: Histone deacetylases (HDACs) are a group of epigenetic enzymes that regulate gene expression by histone deacetylation. HDACs are capable of introducing epigenetic modifications and such aberrations contribute to the onset and progression of several human diseases, thus making HDACs a popular therapeutic target. For identifying endogenous class I/II HDAC inhibitors a homogenous, luminogenic HDAC I/II cell based assay was used to measure the relative activity of class I and II HDACs from cells. Wild type HCT-116 cells were used to screen Tox21 compound libraries for identifying class I/II HDAC inhibitors.
Tox21 Assay Protocol Summary: HCT-116 cells were dispensed at 1,500 per well in 5uL of culture medium into white solid bottom 1536-well plates (Greiner Bio-One, Monroe, NC) using a Multidrop Combi (Thermo Scientific, Waltham, MA) dispenser. The assay plates were incubated at 37 C and 5% CO2 for an overnight, and then 23nL of compounds dissolved in DMSO and positive control were transferred using a Pintool station (Wako, San Diego, CA). The assay plates were incubated at 37C and 5% CO2 for 2hr. After compound treatment, 4uL of CellTiter-Glo reagent (Promega Corporation, Madison, WI) was added to each well of the assay plates using Flying Reagent Dispenser (FRD, Aurora Discovery, San Diego, CA) and incubated the assay plates at room temperature for 30min. The luminescence signal was quantified using a ViewLux plate reader (Perkin Elmer, Shelton, CT).
Potency is read from the fitted curve at half-maximal effect.

Compound | Potency | activity change, negative = cytotoxicity [%]
Brc1ccc(Br)cc1 | inactive | 
COc1ccc(CO)cc1 | inactive | 
O=P(OCCCl)(OCCCl)OCCCl | inactive | 
NN=C(N)N | inactive | 
CCNc1nc(Cl)nc(NC(C)(C)C#N)n1 | inactive | 
C[N+](C)(C)C | inactive | 
CNC(=S)S | inactive | 
c1ccc(C2CO2)cc1 (stereo not given) | inactive | 
ClC(Cl)(Cl)Br | inactive | 
CC(O)CN(CC(C)O)CC(C)O (stereo not given) | inactive | 
OCCOCCO | inactive | 
C[N+](C)(C)CC(=O)O | inactive | 
CC1(C)Cc2cccc(O)c2O1 | inactive | 
CCOC(=O)c1ccccc1N | inactive | 
CN(C)P(=O)(N(C)C)N(C)C | inactive | 
NC(=O)CN1CCCC1=O | inactive | 
CN(C)c1ccccc1 | inactive | 
[CH3][Sn]([Cl])([Cl])[Cl] | inactive | 
CC1CC(=O)O1 (stereo not given) | inactive | 
ClC(Cl)(Cl)c1ccccc1 | inactive | 

Compound | Potency | activity change, negative = cytotoxicity [%]
CCOP(=S)(OCC)OP(=S)(OCC)OCC | inactive | 
CC(C)Nc1nc(Cl)nc(NC(C)C)n1 | inactive | 
Cn1c(-c2ccccc2)cc(-c2ccccc2)[n+]1C | inactive | 
CC(C)COC(=O)c1ccccc1C(=O)OCC(C)C | inactive | 
CC(C)CON=O | inactive | 
CC1=C(C(=O)Nc2ccccc2)SCCO1 | inactive | 
Clc1cccc(C(Cl)(Cl)Cl)n1 | inactive | 
CC[n+]1c(-c2ccccc2)c2cc(N)ccc2c2ccc(N)cc21 | inactive | 
Cc1ccc([N+](=O)[O-])cc1 | inactive | 
N#CC(c1ccccc1)c1ccccc1 | inactive | 
Nc1ccc2ccccc2c1 | inactive | 
CCOP(=O)(O)OCC (tested in a mixture with another compound) |  | -1.28
N#Cc1cccnc1 | inactive | 
C=C(C)C#N | inactive | 
COP(=S)(OC)Oc1ccc(Sc2ccc(OP(=S)(OC)OC)cc2)cc1 | inactive | 
CC1(C)C(C(=O)OC(C#N)c2cccc(Oc3ccccc3)c2)C1(C)C (stereo not given) | inactive | 
COc1ccc(C=O)cc1OC | inactive | 
CC(C)=CC1C(C(=O)OCN2C(=O)C3=C(CCCC3)C2=O)C1(C)C (stereo not given) | inactive | 
Cl | inactive | 
CCC[CH2][Sn]([Cl])([CH2]CCC)[CH2]CCC | 19.4 µM (active) and 17.2 µM (active) | 
